# Assay outcomes: PubChem BioAssay, The Scripps Research Institute Molecular Screening Center
# An excerpt weighted towards active compounds, which were near 3% of everything screened.
# PP5 inh – PP5 (human) phosphatase inhibition; P53041; purified PP5c, OMFP substrate fluorescence; inhibition, % at 6.7 µM; 320,000 tested, 0.18% active;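 active means inhibition above the campaign's mean inhibition across all tested compounds plus 3 SD, cut at about 9.5% in these data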;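 further: 0% = DMSO only and 100% = 100 µM cantharidin control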
# Target sequence (P53041 whole entry, looked up): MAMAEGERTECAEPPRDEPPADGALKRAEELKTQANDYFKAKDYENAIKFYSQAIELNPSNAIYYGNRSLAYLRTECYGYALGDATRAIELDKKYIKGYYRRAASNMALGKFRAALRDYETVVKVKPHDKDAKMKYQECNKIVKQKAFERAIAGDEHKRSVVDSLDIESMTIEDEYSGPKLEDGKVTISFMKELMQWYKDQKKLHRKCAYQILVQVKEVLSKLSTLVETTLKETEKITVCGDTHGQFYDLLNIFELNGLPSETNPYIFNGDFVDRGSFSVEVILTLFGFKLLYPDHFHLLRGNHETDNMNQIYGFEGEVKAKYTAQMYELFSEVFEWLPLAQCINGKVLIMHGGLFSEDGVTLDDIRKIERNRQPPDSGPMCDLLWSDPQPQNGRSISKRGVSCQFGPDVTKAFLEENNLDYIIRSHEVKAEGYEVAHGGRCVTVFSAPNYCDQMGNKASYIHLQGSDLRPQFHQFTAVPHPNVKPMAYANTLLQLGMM
# PAFAH2 FP inh – PAFAH2 (human) inhibition; Q99487; recombinant PAFAH2, FP-rhodamine activity probe, fluorescence polarization; inhibition, % at 3.39 µM; 340,000 tested, 0.99% active;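 active means inhibition above the mean over all tested compounds plus 3 SD, cut at about 30% in these data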;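 further: inhibitors block probe labeling of enzyme so polarization drops; 0% = enzyme with DMSO and 100% = wells lacking PAFAH2 protein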
# Fh CTSL1 inh – cathepsin L1 inhibition, PFM18AAP counter-screen. recombinant F. hepatica cathepsin L1, Z-Leu-Arg-MCA fluorescence. inhibition, % at 5.96 µM. 300,000 tested, 0.49% active. AID 1906;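 active means inhibition above the mean of all tested compounds plus 3 SD, set per screening campaign, cut at about 17% in these data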;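 further: 0% = plate median of test compound wells and 100% = 1 µM Z-Phe-Ala-diazomethylketone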
# pPAFAH FP inh – inhibitors of human plasma PAF acetylhydrolase (pPAFAH); recombinant pPAFAH, FP-rhodamine probe fluorescence polarization; AID 463082; Q13093; 330,000 tested, 1.5% active; inhibition, % at 3.39 µM;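 active means inhibition above the mean inhibition across the screen plus 3 SD, cut at about 25% in these data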;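 further: inhibitors block binding of the rhodamine activity-based probe so polarization drops; 0% = enzyme with DMSO and 100% = wells lacking pPAFAH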
# PAFAH1B3 inh – inhibitors of human PAFAH1B3. Q15102. recombinant PAFAH1B3, FP-rhodamine probe, fluorescence polarization. inhibition, % at 3.39 µM. 340,000 tested, 0.28% active. AID 492972;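 active means inhibition above the screen-wide average of all tested compounds plus 3 SD, cut at about 25% in these data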;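 further: 0% = enzyme with DMSO only and 100% = wells lacking PAFAH1B3 protein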
# PAFAH1B2 FP inh – blocks human PAF acetylhydrolase 1b catalytic subunit 2; P68402; recombinant PAFAH1B2, FP-rhodamine activity probe, fluorescence polarization; inhibition, % at 3.39 µM; 340,000 tested, 1.2% active;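 active means inhibition above the mean of all tested compounds plus 3 SD, cut at about 24% in these data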;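 further: 0% = enzyme with DMSO and 100% = wells lacking PAFAH1B2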
# The depositor's hits bear a star; . = no result given.
SMILES,PP5 inh,PAFAH2 FP inh,Fh CTSL1 inh,pPAFAH FP inh,PAFAH1B3 inh,PAFAH1B2 FP inh
Nc1nc(-c2cc(O)ccc2[N+](=O)[O-])cc(-c2ccccc2)c1[N+](=O)[O-],.,-8.8,.,.,1.3,-4.8
CC(=O)OC1CCC2(C)C(CCC3C2CC(=O)C2(C)C3CC(C3CCCC3=O)C2C(C)=O)C1 (configuration not stated),.,-6.5,.,.,-9.7,-1.6
COc1ccccc1CC(NC(C)=O)C(=O)NC1CCN(C(=O)Nc2ccccc2F)CC1 (configuration not stated),-2.0,10.7,-2.0,0.8,11.5,5.4
COc1ccc(CC(=O)OCC(=O)Nc2ccc3c(c2)OCCO3)cc1OC,-1.0,1.9,-8.7,4.3,5.6,-2.3
COc1ccc(-c2cc(C(F)F)n3ncc(C(=O)n4ccnc4C)c3n2)cc1,-0.3,30.4*,7.9,2.1,5.3,-1.1
Cc1cc([N+](=O)[O-])nn1Cc1ccc(C(=O)N/N=C/c2ccc(O)cc2O)cc1,-3.4,-13.1,-3.0,28.6*,14.8,4.7
CCOC(=O)[C@H]1[C@H]2COc3ccc(Br)cc3[C@@H]2N2C(=O)c3ccc(Cl)cc3NC(=O)[C@@]12C,0.8,-18.3,-3.4,4.3,5.0,-1.7
COc1cccc(C(=O)CN2CCN(S(=O)(=O)c3ccc(Br)cc3)CC2)c1,0.7,-2.3,-1.0,5.3,-0.8,29.1*
O=C1[C@@H](Oc2ccccc2)[C@@H](c2cccnc2)N1c1ccccc1,.,3.8,.,1.3,4.7,5.4
Cc1cc(S(=O)(=O)N2CCN(CC(=O)N(C)Cc3ccccc3)CC2)ccc1Br,.,4.0,.,.,5.7,11.9
O=C1CC(SC2=NCCS2)C(=O)N1c1cccc(Cl)c1Cl (configuration not stated),1.5,0.9,-2.7,6.8,5.2,1.5
CCOC(=O)c1ccc(NS(=O)(=O)c2ccc(-c3coc(C)n3)cc2)cc1,1.4,-5.6,6.3,1.8,3.3,-0.3
Oc1c(I)cc(I)c2cccnc12,-0.6,6.9,-4.9,33.0*,10.2,8.4
O=c1c2cc(NC(=S)NC3CCCCC3)ccc2nc2n1CCCCC2,2.0,5.8,-0.3,-3.5,1.9,27.9*
Cc1[nH]n(-c2ccccc2)c(=O)c1/C=N/NC(=O)c1ccc(O)cc1O,-0.3,-0.9,1.6,11.4,18.3,12.0
COc1ccccc1CCC(=O)NNC(=O)c1ccccc1,1.5,-3.6,1.2,-2.6,-4.9,-0.5
CC(C)[C@H](NC(=O)[C@H](CCCN=C(N)N)NC(=O)NC(Cc1ccccc1)C(=O)O)C(=O)NC(C=O)CCCN=C(N)N (some centres not stated),-0.8,4.8,111.5*,3.3,8.1,-2.0
O=C1Nc2ccccc2SC(c2ccccc2)C1O (configuration not stated),3.1,12.2,-2.2,34.2*,0.7,5.7
O=C(O)C1CCN(S(=O)(=O)/C=C/c2ccccc2)CC1,2.7,0.3,-3.9,-0.5,5.8,5.1
Cc1ccc(N2CCN(S(=O)(=O)c3ccc4oc(=O)ccc4c3)CC2)cc1Cl,-2.3,7.4,2.9,2.8,6.2,4.5
CC1CC(NC(=O)CCn2c(=O)oc3ccccc32)CC(C)(C)C1 (configuration not stated),-1.8,44.2*,-3.6,2.6,7.2,37.8*
Clc1ccccc1OCCCOc1cccc2cccnc12,4.1,-5.1,4.8,-0.2,10.9,-0.1
COC(=O)CSc1cc([N+](=O)[O-])ccc1NC(=O)OC,-1.8,0.7,18.6*,-1.6,13.2,5.2
O=C(O[C@@H]1OC2COC(=O)c3cc(O)c(O)c(O)c3-c3c(cc(O)c(O)c3O)C(=O)O[C@@H]([C@H]1O)[C@@H]2O)c1cc(O)c(O)c(O)c1,2.5,59.0*,-1.6,74.7*,37.3*,26.4*
Cc1cccc(NC(=O)CNC(=O)CSc2nnc(C(F)(F)F)n2C)c1C,2.9,-0.6,.,0.5,6.4,-2.1
Nc1ccc2nc(-c3cccc(-c4nc5ccc(N)cc5[nH]4)c3)[nH]c2c1,2.6,6.7,8.1,6.0,30.5*,24.3*
CC1CCCC(NC(=O)CNC(=O)c2cccs2)C1C (configuration not stated),1.7,-1.7,4.4,-0.3,9.6,-1.0
O=C(COC(=O)Cc1ccsc1)Nc1cccc(F)c1,4.2,17.0,.,29.3*,3.2,8.9
CCOC(=O)CNc1nc(C#N)nc(N2CCOCC2)n1,-0.1,1.1,22.8*,1.0,-0.6,-1.7
